# “And” between values parts separate entries of the source, which are not always exact repeats. Equal values may be shown once. The panel holds about 83,000 compounds, 20% with a hit somewhere; the sample as a whole holds those more often.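 A percent growth of 40 corresponds to 60% growth inhibition; 0 means no net growth; -100 means all cells died. Active threshold: below 10.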 The source made the active and inactive calls.
# Assays:
# Assay in all cases: NCI-60 one-dose screen, 48 h (100 = growth as untreated, 0 = no growth, -100 = all killed)
# Conditions in all cases: 10 µM unless noted
# [1] = tested on: HCT-15 colon
# [2] = tested on: HT29 colon
# [3] = tested on: SNB-75 CNS
# [4] = tested on: SNB-19 CNS
# [5] = tested on: U251 CNS
# [6] = tested on: PC-3 prostate
# [7] = tested on: SK-MEL-5 melanoma
# [8] = tested on: UACC-62 melanoma
# [9] = tested on: LOX IMVI melanoma
# [10] = tested on: SK-MEL-2 melanoma
# [11] = tested on: EKVX NSCLC
# [12] = tested on: SN12C renal
# [13] = tested on: UO-31 renal
# [14] = tested on: TK-10 renal
# [15] = tested on: ACHN renal
# [16] = tested on: CAKI-1 renal
# [17] = tested on: A498 renal
# [18] = tested on: CCRF-CEM leukemia
# [19] = tested on: MOLT-4 leukemia
# [20] = tested on: SK-MEL-28 melanoma
SMILES,growth [1],growth [2],growth [3],growth [4],growth [5],growth [6],growth [7],growth [8],growth [9],growth [10],growth [11],growth [12],growth [13],growth [14],growth [15],growth [16],growth [17],growth [18],growth [19],growth [20]
CCN(CC)CCC(CNc1c2ccc([N+](=O)[O-])cc2nc2cc(OC)c(OC)cc12)c1ccccc1 (centres undefined),-29.4% (active) and -71.4% (active),3.73% (active) and -97.3% (active),-95.7% (active) and -97.6% (active),-42.9% (active) and -93.8% (active),-44.7% (active) and -100% (active),-62.6% (active) and -97.1% (active),-81.8% (active) and -100% (active),-78.6% (active) and -100% (active),-62.2% (active) and -100% (active),-11.9% (active) and -77.5% (active),-23.6% (active) and -87.3% (active),-27.1% (active) and -91.6% (active),-73.9% (active) and -99.4% (active),-4.61% (active) and -89.9% (active),-58.9% (active) and -76.9% (active),8.78% (active) and -76.1% (active),-16.9% (active),1.82% (active) and -50.9% (active),5.7% (active),–
CC1=C(/C=C/C(C)=C/C=C/C(C)=C/C(=O)O)C(C)(C)CCC1,91.4% (inactive) and 81.1% (inactive) and 92% (inactive),88.7% (inactive) and 89.2% (inactive) and 96% (inactive),122% (inactive) and 72.2% (inactive) and 79.7% (inactive),86.1% (inactive) and 97.4% (inactive) and 90.3% (inactive),83.2% (inactive) and 87.1% (inactive) and 90.4% (inactive),88.3% (inactive) and 89.7% (inactive) and 101% (inactive),83.5% (inactive) and 86.5% (inactive) and 99.3% (inactive),73.2% (inactive) and 80.4% (inactive) and 61.3% (inactive),91% (inactive) and 85.3% (inactive) and 89.9% (inactive),87.5% (inactive) and 94.7% (inactive),84% (inactive) and 92.2% (inactive) and 87.7% (inactive),81% (inactive) and 85.3% (inactive) and 73.8% (inactive),80.9% (inactive) and 64.5% (inactive) and 86.8% (inactive),101% (inactive) and 99.5% (inactive) and 109% (inactive),94.9% (inactive) and 98.9% (inactive) and 94.8% (inactive),81.3% (inactive) and 87% (inactive) and 82.9% (inactive),20.2% (inactive) and 109% (inactive) and 86.7% (inactive),78.5% (inactive) and 92.8% (inactive) and 103% (inactive),59.3% (inactive) and 99% (inactive) and 83.8% (inactive),–
Nc1nc2ncc(CNc3ccc(C(=O)N[C@@H](CCc4nn[nH]n4)C(=O)O)cc3)nc2c(=O)[nH]1,104% (inactive) and 103% (inactive),104% (inactive) and 92.3% (inactive),87.4% (inactive) and 97.4% (inactive),107% (inactive) and 95.6% (inactive),99.8% (inactive) and 91.4% (inactive),101% (inactive) and 85.3% (inactive),101% (inactive) and 96.7% (inactive),97.3% (inactive) and 94.5% (inactive),99.5% (inactive) and 98.7% (inactive),105% (inactive) and 104% (inactive),96.1% (inactive) and 106% (inactive),109% (inactive) and 98.2% (inactive),89.7% (inactive) and 89.8% (inactive),111% (inactive) and 109% (inactive),92.2% (inactive) and 104% (inactive),93% (inactive) and 101% (inactive),–,108% (inactive) and 94.5% (inactive),95.6% (inactive),–
O=C(N/N=C/c1cccc2ccccc12)C1CC1,107% (inactive) and 113% (inactive),102% (inactive) and 110% (inactive),90.9% (inactive) and 85% (inactive),98.8% (inactive) and 95.1% (inactive),99.7% (inactive) and 100% (inactive),100% (inactive) and 102% (inactive),105% (inactive) and 96.6% (inactive),92.3% (inactive) and 99.8% (inactive),91.8% (inactive),98.6% (inactive) and 115% (inactive),72.5% (inactive) and 53% (inactive),104% (inactive) and 88.6% (inactive),90.1% (inactive) and 102% (inactive),131% (inactive) and 121% (inactive),127% (inactive) and 110% (inactive),108% (inactive) and 90% (inactive),–,88.3% (inactive),67.1% (inactive) and 113% (inactive),–
O=C(O)C1(C(=O)O)CCC1.[NH2-].[NH2-].[Pt+2],102% (inactive) and 103% (inactive),106% (inactive) and 89.3% (inactive),84.7% (inactive) and 88.6% (inactive),94.6% (inactive) and 99.2% (inactive),102% (inactive) and 94.1% (inactive),93.6% (inactive) and 78.5% (inactive),101% (inactive) and 94.1% (inactive),96.1% (inactive) and 95.3% (inactive),95.9% (inactive) and 87.9% (inactive),97.8% (inactive) and 104% (inactive),97.1% (inactive) and 106% (inactive),–,–,111% (inactive) and 104% (inactive),96.4% (inactive) and 103% (inactive),88% (inactive) and 81.1% (inactive),111% (inactive) and 98.4% (inactive),90.8% (inactive),113% (inactive) and 67% (inactive),112% (inactive)
Oc1nc(NCCc2ccccc2)sc1/C=C1\C=Nc2ncccc21,33.5% (inactive) and 36.5% (inactive),27.8% (inactive) and 30.6% (inactive),-13.3% (active) and -10.9% (active),12.1% (inactive),7.63% (active) and 15.8% (inactive),19.2% (inactive) and 25.9% (inactive),-0.16% (active) and 14.5% (inactive),-1.3% (active) and -1.44% (active),8.25% (active) and 16.3% (inactive),-4.61% (active) and 28.8% (inactive),40.9% (inactive) and 46% (inactive),–,–,18.8% (inactive) and 34.2% (inactive),–,54.8% (inactive) and 37.4% (inactive),-21.3% (active) and -7.55% (active),5.53% (active) and 9.93% (active),8.59% (active) and 11.4% (inactive),0.815% (active) and 16% (inactive)
CC1(C)[C@@H](OC(=O)CCC(=O)O)CC[C@]2(C)[C@H]3C(=O)C=C4[C@@H]5C[C@@](C)(C(=O)O)CC[C@]5(C)CC[C@@]4(C)[C@]3(C)CC[C@@H]12,101% (inactive) and -39.6% (active),103% (inactive) and -8.67% (active),-68.7% (active),102% (inactive) and -3.23% (active),110% (inactive) and -91.2% (active),103% (inactive) and -28.4% (active),105% (inactive) and -82.7% (active),106% (inactive) and -80% (active),104% (inactive) and -50.8% (active),107% (inactive) and -59.9% (active),107% (inactive) and -33.4% (active),–,102% (inactive) and -96.1% (active),104% (inactive) and -36.8% (active),103% (inactive) and -79.6% (active),100% (inactive) and -30.4% (active),112% (inactive) and -65.7% (active),92.6% (inactive) and -37.2% (active),88.3% (inactive) and -35% (active),105% (inactive) and -66% (active)
CC(/C=N/N1C(=O)c2ccccc2C1=O)c1ccccc1 (centres undefined),98.2% (inactive),108% (inactive),83% (inactive),95.9% (inactive),99.5% (inactive),102% (inactive),99.4% (inactive),111% (inactive),98.3% (inactive),110% (inactive),–,99.6% (inactive),88.1% (inactive),113% (inactive),97.4% (inactive),83.6% (inactive),–,110% (inactive),106% (inactive),103% (inactive)
N#C/C(=C/c1c(O)ccc2ccccc12)C(N)=O,100% (inactive),101% (inactive),87.4% (inactive),109% (inactive),103% (inactive),94% (inactive),94.1% (inactive),104% (inactive),55.9% (inactive),87.6% (inactive),–,108% (inactive),54% (inactive),114% (inactive),92.4% (inactive),84% (inactive),107% (inactive),–,92.4% (inactive),110% (inactive)

# — PubChem BioAssay (NCI)
